Compounds with a hit are over-represented: about 2.4% of the library has one in this group of screens.
D2 PAM-1 – Beta-Arrestin HTS for Positive Allosteric Modulators of the Human D2 Dopamine Receptor: Potentiators | actives 0.23% (n = 360,000) | potentiation, % (concentration not given with the values) | DiscoveRx D2 beta-arrestin cells, luminescence, 90 min; 100% = 57 uM dopamine signal; in the data active = potentiation above about 50%; inconclusive = mostly about 30% to 49%
Target sequence (P14416 whole entry, looked up): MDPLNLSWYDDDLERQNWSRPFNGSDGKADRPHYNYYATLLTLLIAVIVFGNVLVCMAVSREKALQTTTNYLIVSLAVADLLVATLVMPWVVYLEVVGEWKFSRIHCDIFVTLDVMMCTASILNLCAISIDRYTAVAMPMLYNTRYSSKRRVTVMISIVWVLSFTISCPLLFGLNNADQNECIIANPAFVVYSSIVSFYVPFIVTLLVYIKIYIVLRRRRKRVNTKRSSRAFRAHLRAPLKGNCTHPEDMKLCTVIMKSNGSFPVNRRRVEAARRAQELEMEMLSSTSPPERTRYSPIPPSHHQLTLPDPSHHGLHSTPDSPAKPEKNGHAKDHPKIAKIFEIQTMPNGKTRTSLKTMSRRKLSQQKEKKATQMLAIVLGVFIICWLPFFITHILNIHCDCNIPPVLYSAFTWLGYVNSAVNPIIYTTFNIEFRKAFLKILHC
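D2 cells co-treated with compound plus 50 nM dopamine (EC20) for 90 min at 37 deg C to detect potentiation. Beta-arrestin recruitment was read as enzyme-fragment luminescence after 1 h at ambient temperature. Full response was set by 57 uM dopamine.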
D2 PAM-2 – HTS Assay for Positive Allosteric Modulators of the Human D2 Dopamine Receptor: Primary Screen for Potentiators; D(2) dopamine receptor (Homo sapiens), P14416; HEK293 T-REx D2, calcium flux, EC20 dopamine potentiation; potentiation, % at 10 µM; actives 0.34% (n = 340,000);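 active = potentiation over 3 SD above the plate norm, cut at about 30% in these data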
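Primary screen. Calcium kinetics in induced HEK293 T-REx D2 cells: compound pre-addition 180 s, EC20 dopamine, 180 s more.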
D2 antag – HTS Assay for Allosteric Antagonists of the Human D2 Dopamine Receptor: Primary Screen for Antagonists; actives 2% (n = 340,000); inhibition, % at 10 µM; HEK293 TREx D2 cells, calcium flux, dopamine EC80; D(2) dopamine receptor (Homo sapiens), P14416; in the data active = inhibition above about 30%; inactive = below that, where a call was filed
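Dopamine at EC80 is the agonist stimulus; test compounds precede it by 180 s. Calcium flux read kinetically in a force-coupled, inducible HEK293 T-REx D2 cell line.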
D2 ag-1 – Beta-Arrestin HTS for Positive Allosteric Modulators of the Human D2 Dopamine Receptor: Agonists. actives 0.084% (n = 360,000). activation, % (test concentration not listed). AID 624465, 2012. DiscoveRx PathHunter D2 beta-arrestin, luminescence, 90 min; 100% = 57 uM dopamine signal. D(2) dopamine receptor (Homo sapiens), P14416; in the data active = activation above about 40%; inconclusive = between about 15% and that limit
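DiscoveRx PathHunter D2 beta-arrestin cells (2,100/well) attached overnight, then compound-stimulated 90 min at 37 C in HBSS/10 mM HEPES/0.1% Tween-20 buffer; beta-galactosidase complementation read by luminescence after 1 h at ambient temperature. Dopamine 57 uM final (EC100) as control.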
D2 ag-2 – HTS Assay for Allosteric Agonists of the Human D2 Dopamine Receptor: Primary Screen for Agonists | D(2) dopamine receptor (Homo sapiens), P14416 | HEK293 T-REx D2 cells, calcium flux agonist mode | activation, % at 2 µM | actives 0.53% (n = 340,000) | AID 485358, 2010;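 active = activation over 3 SD above normal in the single-dose calcium agonist read, cut at about 30% in these data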
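Tetracycline-induced HEK293 Trex cells with D2 receptor force-coupled to calcium signaling, plated overnight at 30 C and loaded with no-wash calcium dye. Calcium flux read kinetically for 180 s after compound addition; responses flag agonists.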
Hits are given with their value; n = inactive; u = inconclusive; x = no result shown; ! = not confirmed by another sample.

SMILES | D2 PAM-1 | D2 PAM-2 | D2 antag | D2 ag-1 | D2 ag-2
O=C1CC(C(=O)Nc2ccccc2)N=C(N2CCOCC2)N1 (stereo not given) | n | n | n | n | n
O=C(O)C1CCCCC1C(=O)Nc1ccccn1 (stereo not given) | n | n | 41 | n | n
O=C(O)c1ccc(S(=O)(=O)c2ccc3c(c2)C(=O)N(NC(=O)c2ccc(O)cc2)C3=O)cc1 | n | n | n | n | n
COC(=O)CCCNC(=O)c1ccc(S(=O)(=O)NCc2ccco2)cc1 | n | n | x | n | x
N#CN=C(c1ccccc1)c1ccccc1 | n | n | n | n | n
CNCCC=C1c2ccccc2C=Cc2ccccc21 | n | x | x | n | x
Cc1ccc(CNC(=O)Cn2ccn(-c3cccc(Cl)c3)c(=O)c2=O)cc1 | x | n | x | x | n
CN(C)c1ccc(C2C=C(c3ccccc3)Nc3nnnn32)cc1 (stereo not given) | x | n | x | x | n
O=C(O)c1cc(N/N=C/c2cccs2)ccc1Cl | x | n | n | x | n
CSCCC(NS(=O)(=O)c1ccc2c(c1)oc(=O)n2C)C(=O)NCc1ccc(Cl)cc1 (stereo not given) | x | n | x | x | n
COc1cc(CNc2ccc3[nH]c(=O)[nH]c3c2)cc(Br)c1OCc1ccccc1F | n | 43.6! | n | n | n
OCc1cn(-c2ccccc2)nc1-c1cc2ccccc2o1 | n | n | 45 | n | n
CC(C)c1nnc(NC(=O)C2CCCN2C(=O)Nc2ccccc2F)s1 (stereo not given) | n | n | 38 | n | n
CCCN(Cc1nnc(-c2cccs2)o1)C(=O)CN1C(=O)NC2(CCCCC2)C1=O | n | n | 31 | n | n
CCc1ccc(-c2cc(C)no2)cc1S(=O)(=O)N1CCN(c2ccc(F)cc2)CC1 | n | n | 36 | n | n
O=C(Nc1ccccn1)NC1CCCCC1 | n | n | n | n | n
COc1ccc(CC(=O)Nc2cccc(-c3nnc(-c4ccccc4)o3)c2)cc1OC | 54 | n | n | n | n
COc1cc(NS(=O)(=O)c2cc(NC(C)=O)ccc2OC)c(OC)cc1NC(=O)c1ccccc1 | n | x | x | n | x
COc1cccc(-c2noc(N)c2C#N)c1 | u | n | n | u | n
CCCc1nc2c(=O)n(C)c(=O)nc-2n(C)n1 | n | n | n | 54 | n
COc1ccc(CCNC(=O)c2[nH]c(C)c(C(C)=O)c2C)cc1OC | n | n | 37.7 | n | n
COc1ccccc1N1CCN(C2CCCN(Cc3ccc(Cl)cc3)C2)CC1 (stereo not given) | n | n | 37 | n | n
Cc1ccc(/C=N/Nc2ccc(Cl)c(C(=O)O)c2)s1 | 51 | n | n | n | n
Cc1cc(Cl)ccc1OC(C)C(=O)NCCc1ccc2c(c1)OCCO2 (stereo not given) | n | n | 64 | n | n
Cc1cc(C)nc(NC(=S)Nc2cccc(F)c2)c1 | n | n | n | n | n
SMILES | D2 PAM-1 | D2 PAM-2 | D2 antag | D2 ag-1 | D2 ag-2
Cc1ccc(CC(=O)NC2CCN(Cc3ccccc3)CC2)cc1 | n | n | n | n | n
COc1ccccc1CN=c1c([N+](=O)[O-])nn(-c2ccc3c(c2)OCCO3)n1O | 129 | n | n | u | n
COc1cccc(CNC(=O)C2(c3cccs3)CCOCC2)c1 | x | n | x | x | n
Nc1c2c(nc3ccc(Br)cc13)N(C1CCCCC1)CC2 | x | n | 74 | x | n
O=C(Nc1nc2ccccc2n1CCN1CCCCC1)C1CCCCC1 | n | n | 42 | n | n
COc1ccccc1C(=O)Nc1ccnn1C1CCN(Cc2csc(C(C)=O)c2)CC1 | n | n | 32 | n | n
CCC(C)n1c(NC(=O)c2ccccc2)c(C#N)c2nc3ccccc3nc21 (stereo not given) | n | n | n | n | n
O=C(NCc1cccnc1)C(=O)Nc1ccc2c(c1)OCO2 | n | n | n | n | n
COc1cccc(-c2nc(-c3ccccc3)c(-c3ccccc3)[nH]2)c1OCC(=O)O | 65 | n | n | n | n
Cc1ccc(S(=O)(=O)C2(C(=O)NC3CCCCC3C)CC2)cc1 (stereo not given) | n | n | n | n | n
Cc1nc2ccccc2c2oc(C(=O)NCCCN3CC(C)CC(C)C3)cc12 (stereo not given) | n | n | n | n | n
COc1ccc(S(=O)(=O)Nc2ccc(N3CCOCC3)cc2)cc1Br | n | n | 30 | n | n
CCCN1C2CCCC1CC(NC(=O)c1ccc(Br)cc1)C2 (stereo not given) | n | n | n | n | n
OCCN1CCN(c2nc(NCc3ccco3)c3ccccc3n2)CC1 | n | n | n | n | n
COc1cc(C(=O)Nc2ccc(NC(=O)c3ccc(Br)cc3)cc2)cc(OC)c1OC | x | n | x | x | n
O=C(c1ccc(S(=O)(=O)Nc2ccccc2F)cc1)N1CCCC1 | n | n | 51 | n | n
Cc1ccc(/C=N/NC(=O)Cn2nnc(N)n2)cc1 | n | n | 41 | n | n
O=c1cc(-c2ccco2)nc(SCc2cccc(Cl)c2)[nH]1 | 54 | n | n | n | n
Cc1ccc(Cl)cc1S(=O)(=O)N1CCC(C(=O)NC2CCN(Cc3ccccc3)CC2)CC1 | n | n | 31.1 | n | n
Cc1cccc(NC(=S)N(CCCN2CCOCC2)Cc2ccccn2)c1 | n | n | 40 | n | n
COc1ccc(NC(=O)c2ccc(-n3cncn3)c([N+](=O)[O-])c2)cc1OC | n | n | 35 | n | n
COC(=O)c1c(NC(=O)CCCOc2ccc(C)cc2)sc2c1C(C(=O)OC)CC2 (stereo not given) | x | n | x | x | n
CCS(=O)(=O)N1CCC(C(=O)NCCCN2CCC(Cc3ccccc3)CC2)CC1 | n | n | n | n | n
CCCCCCN1C=CC(=C/C=C(\C#N)C(=O)OCC)C=C1 | n | n | n | n | 43
COc1ccc2cc(C(C)C(=O)N3CCC(C(N)=O)CC3)ccc2c1 (stereo not given) | n | 32 | n | n | n
SMILES | D2 PAM-1 | D2 PAM-2 | D2 antag | D2 ag-1 | D2 ag-2
CN1CCN(CCC=C2c3ccccc3Sc3ccc(S(=O)(=O)N(C)C)cc32)CC1 | n | n | 77 | n | n
Nn1c(SCC(=O)Nc2ccccc2F)nnc1C1CCCCC1 | n | 36.8 | n | n | n
COc1ccccc1NC(=O)CCS(=O)(=O)c1ccc2c(c1)oc(=O)n2C | n | n | 31 | n | n
CC1(C)Cc2c(sc(/N=C/N3CCCC3)c2C#N)C(C)(C)N1 | n | n | 33 | n | n
O=C(NCCCN1CCCC1=O)c1cccc(S(=O)(=O)N2CCCCC2)c1 | n | n | 38 | n | n
CCCN1CCN(CCCNC(=O)c2ccc3c(c2)sc2nc(-c4ccc(OC)cc4)cn23)CC1 | x | n | x | x | n

Compound activity (PubChem BioAssay)
